Assay outcomes deposited in PubChem by National Center for Advancing Translational Sciences (NCATS).
Shown are actives, neighbours in structure and some others; about 0.53% of the full set was active somewhere.
BRCT PPI green: BRCA1 BRCT-phosphoprotein interaction inhibition. Potency, µM (titrated, usually from 76.9 µM), usual class: inhibitors. 75,000 tested, 0.05% active. AID 875. BRCA1 BRCT-phosphopeptide binding, green fluorescence polarization. P38398
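Fluorescence polarization: His-tagged BRCT (~35 kDa BRCA1 C-terminus, 250 nM) bound to 100 nM fluorescein-labeled phosphorylated 10-aa BACH1 peptide, pH 7.3 phosphate buffer with DTT and Tween 20. Compounds incubated 12 min at room temperature; inhibition read as lowered polarization.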
YjeE inh: displaces an ADP probe from E. coli YjeE (TsaE). P0AF67. 71,000 tested, 0.05% active. purified YjeE enzyme, qHTS inhibition assay. Potency, µM
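Fluorescence polarization of a BODIPY Texas Red–ADP probe (2 uM) bound to purified YjeE (10 uM) was read after 15 min room-temperature incubation with compounds. Loss of polarization marks inhibitors; ADP serves as titrated control.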
Hsp90 Hop PPI: changes Hsp90-Hop TPR2A binding signal, up or down; AlphaScreen TPR2A-His6 binding biotin-Hsp90 C-terminal peptide; Potency, µM (doses to about 57 µM); 71,000 tested, 0.44% active; AID 595; active = well fitted curve in either direction with a large enough effect; inconclusive = small, poorly fitted or top-dose-only effect, or another doubt
BRCT PPI red: inhibitors of human BRCA1 BRCT-phosphoprotein interaction (red fluorophore); BRCT-phosphopeptide binding, red fluorescence polarization; 75,000 tested, 0.03% active; Potency, µM (titrated, usually from 76.9 µM), most hits filed as inhibitors
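Rhodamine-labelled pBACH1 10-mer (100 nM) bound to BRCT domain (100 nM) at pH 7.3; compounds incubated 12 min room temperature, polarization read. Free peptide defines full inhibition; unlabelled decapeptide titrated as control.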
Pol III holo inh: DNA polymerase III holoenzyme inhibition; reconstituted DNA polymerase III holoenzyme replication, biochemical; Potency, µM (doses to about 57.1 µM); 71,000 tested, 0.25% active; AID 603
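Reconstituted *E. coli* holoenzyme (0.35 nM Pol III, 1 nM beta, 154 nM SSB, 2 nM primase) was preincubated with compound for 15 min at RT. Synthesis on 1.4 nM ssM13Gori ran 35 min, then was stopped with PicoGreen/EDTA and read as dsDNA fluorescence.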
Hsp90-TPR2A inh: confirmation and counter-screen of Hsp90 TPR2A co-chaperone interaction disrupters. shares compounds with Hsp90 Hop PPI. AlphaScreen TPR2A-His6 / biotin-Hsp90 peptide binding. activity, negative = inhibition, % at 40 µM or 46 µM, hits read low. 45 tested, 100% active. AID 632;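 active = compound lowering the Hsp90 and TPR2A binding signal, whether or not the linker counterscreen also flagged it as an artifact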
Large screens that a line does not name were inactive (follow-up assays come after a bar, where shown); ! = repeats disagree. Unless noted, calls follow the shape of the dose curve; as a rule, active = well fitted curve in the direction sought with a large enough effect; inconclusive = small, poorly fitted or top-dose-only effect, or another doubt; inactive = no such curve, though single readings can be large; an effect the other way counts as inactive or inconclusive.

[Cl-].[Cl-].[Hg+2]	Pol III holo inh 32µM
O=C(O)/C=C\c1ccc[c]([Sb](=[O])([OH])[OH])c1	Pol III holo inh 0.2µM
COc1cccc2c1C(=O)c1c(O)c3c(c(O)c1C2=O)C[C@](O)(/C(C)=N\O)C[C@@H]3O[C@H]1C[C@H](N)[C@@H](O)[C@H](C)O1	BRCT PPI red inconclusive, Pol III holo inh 1µM
COc1ccc2c(c1O)-c1cccc3c1[C@H](C2)N(C)CC3	none
CCCN1CCc2cccc3c2[C@@H]1Cc1ccc(O)c(O)c1-3	none
Brc1ccc(Oc2cc(Br)c(Br)cc2Br)c(Br)c1	Hsp90 Hop PPI 32µM!
C[C@@H]1O[C@H](O[C@H]2C[C@@H](O)[C@]3(CO)[C@H]4[C@H](O)C[C@]5(C)[C@@H](C6=CC(=O)OC6)CC[C@@]5(O)[C@H]4CC[C@]3(O)C2)[C@@H](O)[C@H](O)[C@H]1O	none (no result: BRCT PPI green, BRCT PPI red)
C[n+]1c(/C=C\c2ccc(O)c3ncccc23)[se]c2ccccc21	Hsp90 Hop PPI 3.2µM
NNc1c(C(N)=O)c2c(N)ncnc2n1[C@@H]1O[C@H](CO)[C@@H](O)[C@@H]1O	none (no result: BRCT PPI green, BRCT PPI red)
CN(N=O)c1cc(O)ccc1O	BRCT PPI green inconclusive, YjeE inh 100µM, Hsp90 Hop PPI inconclusive, BRCT PPI red 32µM, Pol III holo inh 3.2µM
[Cd+2].[Cl-].[Cl-]	YjeE inh inconclusive, Pol III holo inh 0.063µM
CCn1nc(-c2ccccc2)nc2c(=O)n(C)c(=O)nc1-2	Hsp90 Hop PPI 1.3µM | Hsp90-TPR2A inh active
CCCCc1ccc(C(=O)O)nc1	Hsp90 Hop PPI 2.5µM
CN(C(=O)Oc1cccc2cccnc12)c1ccccc1	none (no result: YjeE inh, Hsp90 Hop PPI, Pol III holo inh)
CC(=O)N1C[C@@H]2C[C@H](C1)c1cccc(=O)n1C2	none (no result: BRCT PPI green, BRCT PPI red)
Cn1nc(-c2ccccc2)nc2c(=O)n(C)c(=O)nc1-2	none (no result: BRCT PPI green, YjeE inh, Hsp90 Hop PPI, BRCT PPI red, Pol III holo inh) | Hsp90-TPR2A inh active
Clc1ccc(C(c2ccc(Cl)cc2)C(Cl)(Cl)Cl)cc1	none
CCOC(=O)c1ccc(NC(=O)c2c(O)[nH]c(=O)[nH]c2=O)cc1	BRCT PPI green 13µM
CCOC(=O)C1CCN(/C=C2/C(=O)NC(=O)N(Cc3ccco3)C2=O)CC1	Pol III holo inh 7.9µM
C=C(C)[C@H]1[C@H]2OC(=O)[C@@H]1[C@]1(O)C[C@H]3O[C@]34C(=O)O[C@H]2[C@]14C	Hsp90 Hop PPI inconclusive (no result: BRCT PPI green, BRCT PPI red)
CCOC(=O)c1c(C)n(Cc2ccco2)c2ccc(OC)cc12	none
C[C@@]12CC[C@H]3[C@@H](CCC4=CC(=O)CC[C@]43C)[C@H]1CCC2=O	none (no result: BRCT PPI green, BRCT PPI red)
C[C@H]1CC[C@]2(NC1)O[C@@H]1C[C@@H]3[C@@H]4CC=C5C[C@H](O)CC[C@@]5(C)[C@H]4CC[C@@]3(C)[C@H]1[C@@H]2C	none (no result: BRCT PPI green, BRCT PPI red)
Clc1ccc(C(c2ccc(Cl)cc2)C(Cl)Cl)cc1	Hsp90 Hop PPI 32µM
CC[C@@H]1CN2CC[C@@H]1C[C@H]2[C@@H](O)c1ccnc2ccc(OC)cc12	none (no result: BRCT PPI green, BRCT PPI red)
O=c1cccc2n1C[C@@H]1C[C@H]2CN2CCCC[C@H]12	none (no result: BRCT PPI green, BRCT PPI red)
C[C@@H]1O[C@H]1P(=O)(O)O	none
Oc1cccc2cccnc12	Hsp90 Hop PPI 10µM!
C[C@H]1CC[C@@H]2[C@@H](C)C(=O)O[C@H]3O[C@@]4(C)CC[C@@H]1[C@]32OO4	none (no result: BRCT PPI green, BRCT PPI red)
C[C@@]12CC[C@H](O)C[C@@H]1CC[C@H]1[C@H]2C[C@@H](O)[C@]2(C)[C@@H](C3=CC(=O)OC3)CC[C@@]12O	Hsp90 Hop PPI inconclusive (no result: BRCT PPI green, BRCT PPI red)
C[n+]1c2cc(N)ccc2cc2ccc(N)cc21	BRCT PPI green 1.3µM (no result: YjeE inh, Hsp90 Hop PPI, Pol III holo inh)
Cc1nc2c(=O)n(C)c(=O)nc-2n(C)n1	none (no result: BRCT PPI green, YjeE inh, Hsp90 Hop PPI, BRCT PPI red, Pol III holo inh) | Hsp90-TPR2A inh active
